From PMC4336329 (PLoS ONE, 2015)
The campaign covered roughly 310,000 compounds. About 14,000 (4.5%) showed an effect of 50% or more. Effects have a minus sign here. The sample as a whole holds a higher share of strong results than the screen did.
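Note: peak tail current of the secondary pulse compared with the same well before compound.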

Each compound was assayed against human ether-à-go-go-related gene (hERG) potassium channel (human, UniProt Q12809) (assay: primary screen, population patch clamp on CHO cells stably expressing hERG; higher = less effect of the substance).
Chain of human ether-à-go-go-related gene (hERG) potassium channel (Q12809 whole entry, looked up): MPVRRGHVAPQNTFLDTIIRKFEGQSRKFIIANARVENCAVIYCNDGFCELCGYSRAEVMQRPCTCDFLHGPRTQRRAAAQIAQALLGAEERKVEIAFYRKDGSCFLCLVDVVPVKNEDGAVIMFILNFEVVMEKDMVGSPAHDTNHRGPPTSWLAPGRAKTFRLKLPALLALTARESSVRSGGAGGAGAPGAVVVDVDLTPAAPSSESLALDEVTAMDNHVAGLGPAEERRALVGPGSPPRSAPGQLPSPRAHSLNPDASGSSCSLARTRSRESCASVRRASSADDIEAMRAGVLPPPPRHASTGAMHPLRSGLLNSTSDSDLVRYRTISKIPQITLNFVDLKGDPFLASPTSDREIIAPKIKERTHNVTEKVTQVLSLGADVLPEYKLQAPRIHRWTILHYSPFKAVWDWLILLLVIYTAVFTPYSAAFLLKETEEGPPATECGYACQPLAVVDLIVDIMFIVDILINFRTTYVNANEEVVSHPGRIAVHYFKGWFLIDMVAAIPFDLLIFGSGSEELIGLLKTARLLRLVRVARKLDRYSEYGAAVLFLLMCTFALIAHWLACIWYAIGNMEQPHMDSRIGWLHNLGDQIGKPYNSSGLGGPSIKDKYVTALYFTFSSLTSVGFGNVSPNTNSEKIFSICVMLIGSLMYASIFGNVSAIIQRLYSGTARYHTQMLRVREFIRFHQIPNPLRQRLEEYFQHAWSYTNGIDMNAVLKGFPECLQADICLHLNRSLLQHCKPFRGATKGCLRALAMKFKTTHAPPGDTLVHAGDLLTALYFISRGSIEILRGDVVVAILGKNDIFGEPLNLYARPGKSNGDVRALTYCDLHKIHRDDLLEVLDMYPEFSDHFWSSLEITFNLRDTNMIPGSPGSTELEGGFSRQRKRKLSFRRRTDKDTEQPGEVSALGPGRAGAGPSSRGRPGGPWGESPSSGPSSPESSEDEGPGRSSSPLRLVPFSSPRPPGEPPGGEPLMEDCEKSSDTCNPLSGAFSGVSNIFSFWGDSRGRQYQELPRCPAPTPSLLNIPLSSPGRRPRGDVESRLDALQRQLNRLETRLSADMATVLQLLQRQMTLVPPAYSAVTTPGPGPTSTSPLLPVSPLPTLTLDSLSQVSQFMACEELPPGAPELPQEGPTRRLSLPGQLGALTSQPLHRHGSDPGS
With CC1CCCN(C(=O)c2nn(C)c3c2CSc2ccccc2-3)C1 (centres unmarked) the “hERG current change (%, negative = inhibition) at 10uM” value was -11.7%. With Cc1ccc(S(=O)(=O)N2CCN(C(=O)COc3ccc(C)nc3[N+](=O)[O-])CC2)c(C)c1 the “hERG current change (%, negative = inhibition) at 10uM” value was -61%. For Cc1cc(C)n(-c2ccc(C(=O)Nc3ccc(S(=O)(=O)N(C)C)cc3)cc2)n1, the “hERG current change (%, negative = inhibition) at 10uM” value was -40.8%. Cc1ccc(NC(=O)Nc2ccccc2)c(Br)c1 was tested, and the “hERG current change (%, negative = inhibition) at 10uM” value was -1.55%. For O=C(C#Cc1ccccc1)Nc1ccc(F)cc1, the “hERG current change (%, negative = inhibition) at 10uM” value was 10.1%. In the case of O=C(NC1CCN(Cc2ccccc2)C1)c1cc(COc2ccc(F)cc2F)on1 (centres unmarked), the “hERG current change (%, negative = inhibition) at 10uM” value was -64.2%. For CN1CCc2nc(NC(=O)COc3ccc4ccccc4c3)sc2C1, the “hERG current change (%, negative = inhibition) at 10uM” value was -56.2%. With CCOC(=O)c1ccc(NC(=O)N2CCCCC2)cc1 the “hERG current change (%, negative = inhibition) at 10uM” value was 3.33%. O=[N+]([O-])c1cccc(S(=O)(=O)NCc2ccncc2)c1 was tested, and the “hERG current change (%, negative = inhibition) at 10uM” value was 19.4%. Clc1ccc(N2CCN(Cc3ccc(Br)o3)CC2)cc1 was tested, and the “hERG current change (%, negative = inhibition) at 10uM” value was 7.93%. In the case of O=C(O)CCCC(=O)N(Cc1ccccc1)Cc1ccccc1, the “hERG current change (%, negative = inhibition) at 10uM” value was 30.4%. In the case of Cc1ncc(CN2CCCC(C(=O)Nc3ccc(-c4cccc(F)c4)cc3)C2)s1 (centres unmarked), the “hERG current change (%, negative = inhibition) at 10uM” value was 1.64%. CCOc1ccccc1CNCCNC(=O)c1nonc1N.Cl was tested, and the “hERG current change (%, negative = inhibition) at 10uM” value was -13.5%. For CC1(C)COC(Nc2ccc(Cl)cc2)=N1, the “hERG current change (%, negative = inhibition) at 10uM” value was -35.8%. With Cc1cccc(NC(=O)OC2CN3CCC2CC3)c1 (centres unmarked) the “hERG current change (%, negative = inhibition) at 10uM” value was -9.77%. O=C(c1ccc([N+](=O)[O-])cc1)N1CCC(n2nnc3cc(F)ccc32)CC1 was tested, and the “hERG current change (%, negative = inhibition) at 10uM” value was -71.9%. In the case of COC(=O)[C@H]1[C@H]2C[C@H]3c4[nH]c5ccccc5c4CCN3C[C@@H]2CC[C@@H]1O, the “hERG current change (%, negative = inhibition) at 10uM” value was -12.5%. For CCOc1ccc(C(=O)NC(=S)Nc2ccccc2N2CCC(C)CC2)cc1[N+](=O)[O-], the “hERG current change (%, negative = inhibition) at 10uM” value was 5.75%. With NC12CC3CC(C1)CC(CO)(C3)O2 the “hERG current change (%, negative = inhibition) at 10uM” value was 8.54%. CC(C(=O)N(C)CC(=O)Nc1ccccc1C(F)(F)F)N1C(=O)c2ccccc2C1=O (centres unmarked) was tested, and the “hERG current change (%, negative = inhibition) at 10uM” value was -10.7%. With CCOC(=O)CSc1ccc2nnc(CCNS(=O)(=O)c3ccc(C)cc3)n2n1 the “hERG current change (%, negative = inhibition) at 10uM” value was 4.23%. O=C(CCCCCl)Nc1c2c(nc3ccccc13)CCC2 was tested, and the “hERG current change (%, negative = inhibition) at 10uM” value was -23.6%. In the case of CC(C)CCNc1nc(N2CCCC2)c2c(c1C#N)CCN(C)C2, the “hERG current change (%, negative = inhibition) at 10uM” value was -58.5%. For CC(C)(C)OC(=O)N1CCC(c2c(C(=O)NCC3CCN(C4CCCC4)C3)cnn2-c2ccc(F)cc2)CC1 (centres unmarked), the “hERG current change (%, negative = inhibition) at 10uM” value was -50.5%. With CC(=O)N1CCN(CC(C)(C)NS(=O)(=O)c2ccc(C)cc2)CC1 the “hERG current change (%, negative = inhibition) at 10uM” value was 7.76%. In the case of Cc1cc(=O)oc2c(C)c(OCC(=O)N(C)C)ccc12, the “hERG current change (%, negative = inhibition) at 10uM” value was 9.8%. For CC(SC#N)C(=O)C12CC3CC(CC(C3)C1)C2 (centres unmarked), the “hERG current change (%, negative = inhibition) at 10uM” value was -8.99%. In the case of Cc1nn(CCCC(=O)N2CCN(c3ccc(F)cc3)CC2)c(C)c1[N+](=O)[O-], the “hERG current change (%, negative = inhibition) at 10uM” value was -62.1%. For O=S(=O)(NCC1CCN(S(=O)(=O)c2ccccc2)CC1)c1ccccc1, the “hERG current change (%, negative = inhibition) at 10uM” value was -9.78%. For COc1cc(CN2CCC(C)CC2)ccc1OCc1ccccc1.O=C(O)C(=O)O, the “hERG current change (%, negative = inhibition) at 10uM” value was -52.9%. COc1ccc(-c2cc(N)n(CCC#N)n2)c(OC)c1 was tested, and the “hERG current change (%, negative = inhibition) at 10uM” value was 4.12%. In the case of Cl.Nc1ncnc2nc[nH]c12, the “hERG current change (%, negative = inhibition) at 10uM” value was 4.95%. In the case of Cc1ccc(C)c(S(=O)(=O)NC(C)C(=O)Nc2ccc(-c3nc4ccccc4s3)cc2)c1 (centres unmarked), the “hERG current change (%, negative = inhibition) at 10uM” value was 2.9%. In the case of COc1ccc(C2=Nn3c(nnc3-c3ccncc3)SC2)cc1, the “hERG current change (%, negative = inhibition) at 10uM” value was -41.1%. For O=C(c1cc(-c2ccccc2Cl)nc2ccccc12)N1CCN(c2ccccc2O)CC1, the “hERG current change (%, negative = inhibition) at 10uM” value was -22.6%. With COc1ccc(C)cc1NC(=O)CN1CCN(c2ccc(F)cc2)CC1 the “hERG current change (%, negative = inhibition) at 10uM” value was -50.4%. In the case of CCOC(=O)C1(CCOc2ccccc2)CCN(S(=O)(=O)N(C)C)CC1, the “hERG current change (%, negative = inhibition) at 10uM” value was -1.79%. Cc1ccc(CNC(=O)c2ccccc2N)cc1 was tested, and the “hERG current change (%, negative = inhibition) at 10uM” value was 5.16%. For O=C1CC(c2cccc([N+](=O)[O-])c2)c2c(ccc3ccccc23)N1 (centres unmarked), the “hERG current change (%, negative = inhibition) at 10uM” value was 10.3%. For NS(=O)(=O)c1ccc(NCc2ccccc2OCc2ccccc2F)cc1, the “hERG current change (%, negative = inhibition) at 10uM” value was -2.39%. In the case of CCN1CCN(c2c(Cl)cccc2NC(=O)c2cccs2)CC1, the “hERG current change (%, negative = inhibition) at 10uM” value was -73.8%. Cc1noc(NS(=O)(=O)c2ccc(NC(=O)c3ccc(N(C)C)cc3)cc2)c1C was tested, and the “hERG current change (%, negative = inhibition) at 10uM” value was 12.2%. For CC(=O)c1ccc(N2CCN(CC3CCCCC3)CC2)cc1, the “hERG current change (%, negative = inhibition) at 10uM” value was -24%. CC(C)CCNC(=O)c1ccc2c(SCC(=O)O)c3c(nc2c1)CCCC3 was tested, and the “hERG current change (%, negative = inhibition) at 10uM” value was -2.6%. CN(C)CCCN(C(=O)c1ccc(S(=O)(=O)N2CCCc3ccccc32)cc1)c1nc2ccc(F)cc2s1.Cl was tested, and the “hERG current change (%, negative = inhibition) at 10uM” value was -17.1%. CCCN(CCC)CC(C)(C)NS(=O)(=O)c1ccc(Cl)cc1 was tested, and the “hERG current change (%, negative = inhibition) at 10uM” value was -17.1%. In the case of COc1cccc(-c2cc(C(=O)N/N=C/c3ccco3)c3ccccc3n2)c1, the “hERG current change (%, negative = inhibition) at 10uM” value was -2.76%. With Cc1ccc(N2CC(C(=O)N3CCN(c4ccccc4)CC3)CC2=O)cc1 (centres unmarked) the “hERG current change (%, negative = inhibition) at 10uM” value was -17.6%. With O=C(Cc1ccccc1)NCC(=O)N/N=C/c1ccc(C(=O)O)cc1 the “hERG current change (%, negative = inhibition) at 10uM” value was 12.3%. With Cc1ncc(CO)c2cc(C(N)=O)c(=Nc3ccccc3)oc12 the “hERG current change (%, negative = inhibition) at 10uM” value was -27.7%. With N=c1c(C(=O)NC2CCCCC2)cc2c(=O)n3ccccc3nc2n1Cc1ccco1 the “hERG current change (%, negative = inhibition) at 10uM” value was -77%. COc1ccc(S(=O)(=O)N(Cc2ccccc2)c2ccccc2C(=O)O)cc1 was tested, and the “hERG current change (%, negative = inhibition) at 10uM” value was 31.8%. With CCN(CC)CCCN=Cc1c(-c2ccccc2)[nH]n(-c2nc3ccccc3s2)c1=O the “hERG current change (%, negative = inhibition) at 10uM” value was -78.2%. For COCCNCCCCSc1ccc(Cl)cc1, the “hERG current change (%, negative = inhibition) at 10uM” value was -50.8%. With CCOC(=O)CC(C)(C)/C(C)=N/Nc1ccc([N+](=O)[O-])cc1[N+](=O)[O-] the “hERG current change (%, negative = inhibition) at 10uM” value was -24.5%. With Cc1c(C=O)c2ccccc2n1Cc1ccc([N+](=O)[O-])cc1 the “hERG current change (%, negative = inhibition) at 10uM” value was -78.1%. With CCC(C)(C(=O)Nc1c(C)cccc1C)N(C)C(=O)c1ccc2ccccc2n1 (centres unmarked) the “hERG current change (%, negative = inhibition) at 10uM” value was 8.52%. CC(C)OC(=O)CC(=O)CSc1nc2c(c(-c3cccs3)c1C#N)CCC2 was tested, and the “hERG current change (%, negative = inhibition) at 10uM” value was -8.89%. In the case of Cc1cc(Cl)ccc1OCC(=O)Nc1cccc(S(=O)(=O)N2CCCC2)c1, the “hERG current change (%, negative = inhibition) at 10uM” value was -1.87%.
